We go through 52 compounds from PubChem BioAssay AID2685 (National Center for Advancing Translational Sciences (NCATS), 2010).

The whole screen tested about 320,000 compounds, of which about 2,100 (0.66%) were called active. About 53% were inconclusive and are not listed. This is one part of a sample in which actives are shown more often than they occur. The call rests on the fitted dose curve; in most records, active means well fitted inhibition curve with a large enough effect in the signal ratio, with a control signal flat (not every such curve was filed as active); inconclusive means small, poorly fitted or top-dose-only effect, or effect the other way, or a change in a side signal; inactive means flat fitted curve, though single readings scatter; the % refers to the signal ratio.
Potency means the concentration at half of the fitted maximal effect.

The nature of the assay: qHTS Assay for Lipid Storage Modulators in Drosophila S3 Cells.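 On cell number change: cells counted by Cell Tracker Red CMTPX staining in the red channel.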 As to conditions: BODIPY lipid droplet fluorescence, 18-24 h, cells fed with added oleic acid; cell number change: measured here: cell count max response; series mostly up to 46.1 µM. A digest of the protocol: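 Drosophila S3 cells got compounds at several concentrations plus oleic acid (400 uM solution). Laser-scanning cytometry with 488 nm excitation read lipid droplets at 500-530 nm and cells at 575-640 nm. Percent activity was relative to 20 uM Triacsin C.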
Take `COc1cccc(C(=O)NC23CC4CC(CC(C4)C2)C3)c1`: the Potency entry is “inactive” and the cell number change was 26.5%.

For the compound `CCOC(=O)c1c(C)[nH]c(NC(=O)Nc2ccc(NC(C)=O)cc2)c1C`, the Potency result was “inactive” and the cell number change was 22.7%.

In the case of `CC(=O)N(CCCN(C)C)Cc1ccccn1`, the Potency entry was “inactive” and the cell number change was 6.64%.

Consider `O=C(O)C1CCCN(S(=O)(=O)c2ccc(-c3ccc(=O)[nH]n3)s2)C1` (stereo unspecified), for which the Potency entry is “inactive” and the cell number change amounted to -7.22%.

For the compound `COC(=O)[C@H](CC(C)C)NC(=O)CCc1nnc(COc2ccccc2)o1`, the Potency is 18.4 µM (active) and the cell number change was -24.9%.

Regarding `CCc1ccccc1N1CCN(S(=O)(=O)c2cc(OC)ccc2OC)CC1`, the Potency result was “inactive”.

As to `COCC(C)NS(=O)(=O)c1ccc(C(=O)NCCCn2ccc3ccccc32)cc1` (stereo unspecified), the Potency result was “inactive” and the cell number change was -2.38%.

In the case of `CCOC(=O)C1CCN(S(=O)(=O)c2ccc(-c3ccccn3)s2)CC1`, the Potency entry was “inactive” and the cell number change is 18.1%.

As to `Cc1c(CN2CCCC(C(=O)c3cccc(OC(C)C)c3)C2)c(=O)n(-c2ccccc2)n1C` (stereo unspecified), the Potency result is “inactive” and the cell number change is 1.94%.

On to `CC(=O)NS(=O)(=O)c1ccc(NC(=O)c2cc3c(=O)n4ccccc4nc3s2)cc1`, for which the Potency result is “inactive” and the cell number change is 21.8%.

Take `Nc1c(C(=O)Nc2ccccc2)sc2nc3c(c(-c4ccco4)c12)CCCC3`: the Potency result was “inactive” and the cell number change was -3.84%.

In the case of `CN(C)S(=O)(=O)N1CCN(C(=O)c2ccccc2)CC1`, the Potency is 23.1 µM (active) and the cell number change is 10.4%.

For `OC(COc1ccc(OCC(O)CN2CCCCCC2)cc1)CN1CCCCCC1` (stereo unspecified), the Potency entry is “inactive” and the cell number change was -8.16%.

Consider `CCCOc1ccc(/C=C/c2[nH]c(=O)[nH]c(=O)c2[N+](=O)[O-])cc1OCC`, for which the Potency entry was “inactive” and the cell number change was -5.22%.

As for `O=C(O)c1ccc(COc2ccc([N+](=O)[O-])cc2)o1`, the Potency result is “inactive”.

As to `Cc1ccc(NC(=O)Cn2c(=O)n(CCC(=O)NC3CCN(Cc4ccccc4)CC3)c(=O)c3ccccc32)cc1`, the Potency result was “inactive” and the cell number change was determined as 3.62%.

`COc1ccc(S(=O)(=O)N2CCN(C(c3ccccc3)c3ccccc3)CC2)cc1NC(C)=O`: the Potency result was “inactive” and the cell number change was 5.87%.

Consider `COc1cc(/C=C2/SC(=S)N(CCC(=O)Nc3ccccc3)C2=O)cc(OC)c1OC`, for which the Potency is 1.84 µM (active).

Turning to `Cc1cc2c(cc1S(=O)(=O)N(C)Cc1ccccc1)n(C)c(=O)c(=O)n2C`, the Potency result is “inactive” and the cell number change stood at -28.5%.

Consider `CSC1=NCCN1C(=O)C12CC3CC(CC(C3)C1)C2`, for which the Potency is 1.3 µM (active) and the cell number change amounted to -43.3%.

`O=C(c1ccccc1)N1CCN(CC(O)COc2ccc(Br)cc2)CC1` (stereo unspecified): the Potency entry was “inactive”.

Regarding `CCN(CC)C(c1ccc(F)cc1)c1nnnn1CC1CCCO1` (stereo unspecified), the Potency is 18.4 µM (active) and the cell number change was 4.03%.

With `CCCCn1c(-c2ccsc2)nc2c1c(=O)[nH]c(=O)n2CCC`, the Potency result is “inactive” and the cell number change was found to be 26%.

Turning to `O=C(Nc1ccc(N2CCOCC2)cc1)c1ccc([N+](=O)[O-])o1`, the Potency result is “inactive” and the cell number change worked out at -16.7%.

With `Cc1ccc(OCc2nnc(NC(=O)OCC(C)C)s2)c(C)c1`, the Potency entry was “inactive”.

As for `COc1cccc(NC(=O)C2C3C=CC4(O3)C2C(=O)N(CCCN2CCCCC2)C4C(=O)NC2CCCCC2)c1` (stereo unspecified), the Potency entry is “inactive” and the cell number change came out at 1.59%.

With `COc1ccc(NS(=O)(=O)c2cc(NC(=O)COc3ccccc3F)ccc2OC)cc1`, the Potency was 1.64 µM (active) and the cell number change was -1.34%.

`C=CCn1c(=S)[nH]c2cc(C(=O)NCCc3ccc(S(N)(=O)=O)cc3)ccc2c1=O`: the Potency result is “inactive” and the cell number change is 16.5%.

For `CCC1CCCCN1CCCNC(=O)c1ccc(/C=C2/Sc3ccccc3NC2=O)cc1` (stereo unspecified), the Potency was 5.17 µM (active) and the cell number change is -7.79%.

In the case of `Nc1cccnc1Sc1cccc(Cl)c1`, the Potency entry is “inactive” and the cell number change is -17.5%.

`O=C(NCS(=O)(=O)c1ccccc1)c1ccccc1`: the Potency is 23.1 µM (active) and the cell number change was 0.335%.

Consider `O=C(Nc1ccc(Cl)cc1N1CCOCC1)C1CC1`, for which the Potency entry was “inactive” and the cell number change stood at -0.587%.

With `O=C(CCCOc1ccc(Cl)cc1Cl)NCCc1nnc2ccccn12`, the Potency entry was “inactive” and the cell number change is 33.2%.

On to `CC(=O)c1cccc(NC(=O)CN(C2CCCCC2)S(C)(=O)=O)c1`, for which the Potency result is “inactive”.

For `O=C(CCCC(=O)OCC(F)(F)C(F)F)Nc1ccc(NC(=O)CCCC(=O)OCC(F)(F)C(F)F)cc1`, the Potency entry is “inactive” and the cell number change turned out to be 25.6%.

As for `O=C(NCCC1=CCCCC1)c1ccc(-n2cncn2)c([N+](=O)[O-])c1`, the Potency result was “inactive” and the cell number change is -27%.

For `COc1ccccc1N(CC(=O)Nc1cccnc1)S(=O)(=O)c1ccccc1`, the Potency entry is “inactive” and the cell number change was -18%.

On to `CC1(C)N=C(N)N=C(N)N1c1cccc(C(=O)O)c1`, for which the Potency is 29.1 µM (active) and the cell number change is 9.53%.

As to `Cc1nc(S(=O)(=O)N2CCN(C3c4ccccc4-c4ccccc43)CC2)cn1C`, the Potency result is “inactive” and the cell number change is 19.2%.

For the compound `CCC(C)NCCOCCSc1ccc(Cl)cc1` (stereo unspecified), the Potency result was “inactive” and the cell number change was 14.1%.

With `O=C(Nc1nc2c(Cl)cccc2s1)c1ccc([N+](=O)[O-])o1`, the Potency was 11.6 µM (active) and the cell number change is -16.1%.

As to `O=C(CN1C(=O)CSC1=O)Nc1ccc(N2CCOCC2)cc1`, the Potency was 20.6 µM (active).

As for `O=C(CNC(=O)c1ccccc1)OCc1cccc(Br)c1`, the Potency entry is “inactive” and the cell number change was found to be -18.3%.

On to `CC(=O)Nc1ccc(NC(=O)COC(=O)/C=C/c2ccc3c(c2)OCO3)cc1`, for which the Potency was 5.17 µM (active) and the cell number change is -1.06%.

With `Cc1sc2ncnc(SCC(=O)N3CCOCC3)c2c1C`, the Potency result is “inactive” and the cell number change is -10.8%.

On to `CCOc1ccccc1N1CC(C(=O)N2CCOCC2)CC1=O` (stereo unspecified), for which the Potency result is “inactive” and the cell number change was 13.3%.

For `CC1=C(C(=O)OCC(C)C)[C@]23C(=O)c4ccccc4[C@@]2(O1)OC(N)=C3C#N`, the Potency result was “inactive” and the cell number change is -12%.

In the case of `COc1ccc(CNC(=O)CN2C(=O)NC(C)(c3cccc4ccccc34)C2=O)cc1OC` (stereo unspecified), the Potency was 18.4 µM (active) and the cell number change was -4.84%.

On to `CC1Cc2ccccc2C(CCc2ccccc2)=N1` (stereo unspecified), for which the Potency result was “inactive” and the cell number change was found to be -1.48%.

Consider `O=C(CN(C(=O)CCC(=O)Nc1nccs1)c1ccc2c(c1)OCO2)NCC1CCCO1` (stereo unspecified), for which the Potency entry was “inactive” and the cell number change was 2.62%.

`COc1ccc(-c2nc(/C=C3\C(C)=Nc4ccccc43)c(O)o2)cc1`: the Potency result is “inactive” and the cell number change is 8.93%.

In the case of `COCCOC(=O)c1c(C)oc2ccc(OC(=O)c3ccc4c(c3)OCO4)cc12`, the Potency entry is “inactive”.
